Out of some 130,000 compounds screened, about 1,900 (1.5%) were called active. Not shown: some 5% with an inconclusive outcome. This is one part of a sample in which actives are shown more often than they occur. A number with no mark means an inactive call. Calls follow the shape of the dose curve; as a rule, active = well fitted cell-killing curve with a large enough effect; inconclusive = small, poorly fitted or top-dose-only effect; inactive = no such curve, though single readings can be large or run the other way.
Test: qHTS Screen for Compounds that Selectively Target Cancer Cells with p53 Mutations: Cytotoxicity of p53ts Cells at the Nonpermissive Temperature; also: nearly all actives have a fitted effect of over 55% in size
Details: H1299-p53A138V viability at 39C, ATP luminescence, 24 h; series mostly up to 46.1 µM; activity change, negative = cell killing: at the top concentration
% is scaled to controls: 0 for no effect and ±100 for the full control effect; potency is read from the fitted curve at half-maximal effect.

| SMILES | activity change, negative = cell killing | Potency |
| --- | --- | --- |
| COc1ccccc1C(=O)Nc1c(C(=O)N(C)Cc2ccccc2)sc2nc(C)c(Cl)c(C)c12 | 12.2% |  |
| c1ccc(-n2ncc(-c3nn[nH]n3)n2)cc1 | -2.58% |  |
| c1ccc2[nH]c(NCCN3CCOCC3)nc2c1 | 2.07% |  |
| O=C(CN1C(=O)c2ccccc2S1(=O)=O)N1CCc2ccccc21 |  | 2 µM (active) |
| CCc1cnc2c(c1SCC(=O)c1ccccc1)c(=O)n(C)c(=O)n2C | 23.2% |  |
| Cc1nn2c3ccccc3nc2n(C)c1=O | 0.337% |  |
| O=C(NCCS(=O)(=O)N1CCN(c2ccc(F)cc2)CC1)c1ccccc1Br | -17.1% |  |
| CC(=O)Nc1ccc(S(=O)(=O)N2CCN(C(=O)c3ccccc3F)CC2)cc1 | 3.21% |  |
| CCN(CCCNC(=O)c1ccc(Sc2ccc(C)cc2)c(NC(C)=O)c1)c1cccc(C)c1 | -24.9% |  |
| O=C(CSc1nnc(-c2ccccc2F)o1)Nc1cccc(C(F)(F)F)c1 | 8.67% |  |
| COc1ccc(CCN2C(=O)c3oc4cc(C)cc(C)c4c(=O)c3C2c2ccccc2F)cc1OC (stereo not drawn) | -6.84% |  |
| CCOc1cccc(NC(=O)CSc2ncc(-c3ccc(Cl)cc3)[nH]2)c1 |  | 20 µM (active) |
| N#Cc1ccccc1-c1ccc2ncnc(NCc3cccnc3)c2c1 | -2.85% |  |
| CCOc1ccc(-c2cc3nc(C4CCN(C(=O)OC(C)(C)C)CC4)c(C(=O)Nc4cccc(CC)c4)cn3n2)cc1 | -8.99% |  |
| Cc1ccc(C)c(N2CCN(CCCNC(=O)Nc3ccc(Cl)cc3)CC2)c1 |  | 10 µM (active) |
| Cc1c(NC(=O)Cc2ccccc2)cccc1-c1nc2cccnc2s1 | 0.432% |  |
| CCCCOc1ccc(CN2C(=O)C(=O)c3cc(Br)cc(C)c32)cc1OC |  | 7.94 µM (active) |
| O=C(c1cc(-c2ccc(F)cc2)on1)N1CCN(c2ccc(F)cc2)CC1 | 9.22% |  |
| NC(=O)CSc1oc(-c2cccs2)nc1S(=O)(=O)c1ccccc1 | 11.5% |  |
| CCOC(=O)c1c(C)oc2nc(C)nc(Nc3ccc(CC)cc3)c12 | 12.3% |  |
| CC1=C(c2ccc(C)cc2)S(=O)(=O)NC1=NCCCN1CCN(c2cc(C)ccc2C)CC1 | 35.5% |  |
| COc1ccc(CC(=O)NCCc2sc3nc(-c4ccc(OC)cc4)nn3c2C)cc1 | -18% |  |
| O=C(CN1C(=O)C2C3CCC(C3)C2C1=O)Oc1ccc2ccccc2c1 (stereo not drawn) | 26.2% |  |
| COC(=O)Cc1cc(=O)n(-c2nc3ccccc3s2)[nH]1 | -2.65% |  |
| COc1ccc(-c2cc3ccc(OCc4nn[nH]n4)cc3oc2=O)cc1 |  | 12.6 µM (active) |
| CCC(=O)Oc1cccc(C(=O)Nc2ccc(-c3nnc(-c4ccco4)o3)cc2)c1 | -4.05% |  |

| SMILES | activity change, negative = cell killing | Potency |
| --- | --- | --- |
| O=C(c1cccc(Br)c1)N1CCN(Cc2cc(=O)n3nc(-c4ccccc4)sc3n2)CC1 | 8.96% |  |
| O=C(Nc1cccnc1)c1noc2c1CCCCC2 |  | 12.6 µM (active) |
| CCOc1ccc(N(Cc2ccccc2)C(=O)c2nc(SCC)ncc2Cl)cc1 | -14.9% |  |
| CCOc1ccc(CCNC(=O)c2ccc3c(c2)sc2nc(-c4ccc(F)cc4)cn23)cc1OCC | -30% |  |
| O=C(Cc1ccccc1)Nc1sc2c(c1C(=O)Nc1ccc(Br)cc1)CCC2 | 14.3% |  |
| Cc1cc(C)c(NC(=O)CSc2nc3ccncc3[nH]2)c(C)c1 | -16.4% |  |
| CCOC(=O)c1scc(-c2ccccc2)c1S(=O)(=O)Nc1ccccc1F | -11.6% |  |
| Cc1cccc(-n2ccnc2SCC(=O)Nc2cc(C(F)(F)F)ccc2Cl)c1 | -21.3% |  |
| CCc1ccc(NC(=O)CCS(=O)(=O)c2cc3c(cc2Cl)NC(=O)CO3)cc1 | -21.4% |  |
| COc1ccc(C(=O)Nc2nncs2)c(OC)c1 | -26.2% |  |
| O=C(NCC(c1ccc2c(c1)OCO2)N1CCN(c2ccccc2)CC1)C(=O)Nc1ccccc1F (stereo not drawn) | -23.6% |  |
| O=C(CCn1ccc2cc(S(=O)(=O)N3CCCC3)ccc21)NCc1cccc(Cl)c1 | -25.5% |  |
| CCC(=O)NC(=Nc1nc2ccccc2s1)NC(=O)CC |  | 10 µM (active) |
| CCOc1ccccc1CNCc1c(C(=O)O)c(C)n(Cc2ccc(C)cc2)c1C | 5.24% |  |
| CCOC(=O)c1cccc(NC(=O)c2cc(CN3CCCC3)on2)c1 | -17.2% |  |
| CCOC(=O)CNC(=O)c1cc2c(=O)n3cccc(C)c3nc2s1 | -21.7% |  |
| CCCc1nn2c(=O)cc(COC(=O)c3ccc(NC(=O)COc4ccc(F)cc4)cc3)nc2s1 | 11.1% |  |
| CC(C)c1ccc(NC(=O)c2ccc3c(O)c(S(=O)(=O)c4ccccc4)c(=O)[nH]c3c2)cc1 |  | 6.31 µM (active) |
| O=C(c1cccc(C(=O)N2CCc3ccccc32)n1)N1CCc2ccccc21 | 1.43% |  |
| Cc1cc(C(=O)COC(=O)CCCN2C(=O)c3ccccc3C2=O)c(C)n1C | 3.08% |  |
| CCN(CC)S(=O)(=O)c1cccc(C(=O)Nc2ccccc2)c1 | -12% |  |
| CC(C)n1c(-c2cccs2)nc2ccccc21 | -17.5% |  |
| Cc1cn(C)c(CC(=O)NCc2ccc(Cl)cc2)c1C(=O)O | -8.42% |  |
| COC(=O)c1sc(NC(=O)c2csc3c2CCCC3)nc1C | 12.2% |  |
| CN(C)c1ccc(-c2nc(NCCN3CCOCC3)c3ccccc3n2)cc1 |  | 12.6 µM (active) |
| COC(=O)c1ccccc1NS(=O)(=O)c1ccc2c(c1)CCCN2C(C)=O | 26.2% |  |

| SMILES | activity change, negative = cell killing | Potency |
| --- | --- | --- |
| Cc1ccc(Cl)cc1NC(=O)CSc1nc2ccccc2nc1Cc1ccccc1 | -27.2% |  |
| CC(C)S(=O)(=O)c1oc(-c2ccc(F)cc2)nc1S(=O)(=O)c1ccc(F)cc1 |  | 3.16 µM (active) |
| Cc1ccc(S(=O)(=O)/N=C(/Nc2ccccn2)c2ccc(Cl)cc2)cc1 | -15.9% |  |
| CCC1CCCCN1C(=O)Cn1c(=O)n(CCCCCC(=O)NCc2ccccc2)c(=O)c2sccc21 (stereo not drawn) | -0.145% |  |
| CCOc1ccc(NC(=O)Nc2cc(C)on2)cc1 | -22.6% |  |
| COc1cccc(NC(=O)CSc2cc(=O)n(C)c3ccc(Cl)cc23)c1 | -18.7% |  |
| Cc1nc2ccn(Cc3cccs3)c(=O)c2cc1C(=O)NCc1ccc(Cl)cc1 | -19% |  |
| Cc1ccc(OCC(=O)Nc2ccc(-c3nnc(-c4ccco4)o3)cc2)cc1 | -5.57% |  |
| O=C(COc1ccccc1F)Nc1ccc(C(=O)OCc2cc(=O)n3nc(C4CC4)sc3n2)cc1 | -13.1% |  |
| CCOC(=O)c1c(C)[nH]c(C)c1S(=O)(=O)N1CCCC(C(=O)NCc2ccccc2Cl)C1 (stereo not drawn) | 2.61% |  |
| Cc1ccc(-c2nc(S(=O)(=O)c3ccc(C)cc3)c(N3CCCCCC3)o2)cc1 | 6.8% |  |
| CC(=O)N1CCCc2cc(S(=O)(=O)N3CCC(C(=O)NCc4ccc(F)cc4)CC3)ccc21 | -25.5% |  |
| CCCCOc1ccc(C(=O)Nc2cccc(-c3nc4ccccc4o3)c2C)cc1 | 35.1% |  |
| CCc1ccc(CNC(=O)c2cc3cc4ccc(OC)cc4nc3o2)cc1 | 22.4% |  |
| CCCCOc1ccc(C(=O)N2CC(=O)Nc3ccc(Br)cc3C2c2ccc(F)cc2)cc1 (stereo not drawn) | 6.43% |  |
| CCCS(=O)(=O)c1c(Nc2ccccc2C)sc(C(=O)c2ccccc2)c1N | -12.5% |  |
| c1coc(-c2nc3nc4ccccc4n3nc2-c2ccco2)c1 | -3.02% |  |
| COc1ccc(Br)cc1CNC(=O)c1cc(=O)[nH]c2ccc(S(=O)(=O)N3CCCC3)cc12 | -16.2% |  |
| CCCCS(=O)(=O)c1oc(-c2cccs2)nc1S(=O)(=O)c1ccccc1 |  | 3.16 µM (active) |
| CC1CCc2noc(NC(=O)c3ccc([N+](=O)[O-])cc3)c2C1 (stereo not drawn) | 2.77% |  |
| CCn1cc2nc(SCc3ccccc3Cl)n(CCc3ccccc3)c(=O)c2n1 | -22% |  |
| COc1ccc(CCNC(=O)c2cc(-c3ccc4c(c3)OCO4)on2)cc1OC | -2.99% |  |
| CCOC(=O)Cc1ccc(NC(=O)Nc2c[nH]c(=O)[nH]c2=O)cc1 | -11.2% |  |
| CSc1oc(-c2cccs2)nc1S(=O)(=O)c1ccc(Br)cc1 | 17.8% |  |
| Cc1ccc(C(=O)N2CCCCCC2)cc1Br | 5.68% |  |
| COC(=O)c1nc2ccccc2s1 | 5.71% |  |

| SMILES | activity change, negative = cell killing | Potency |
| --- | --- | --- |
| CCCN(CCC)CCNC(=O)Cn1cnc2sc(C)c(S(=O)(=O)N3CCC(C)CC3)c2c1=O | 24.7% |  |
| Cc1csc(-c2nc3ccccc3n2C)n1 |  | 25.1 µM (active) |
| CCc1ccc2oc(-c3ccc(N)cc3)nc2c1 |  | 10 µM (active) |
| CCCCN1C(=O)c2[nH]nc(-c3ccccc3O)c2C1c1cccc(OCc2ccccc2)c1 (stereo not drawn) |  | 25.1 µM (active) |
| O=C(Nc1cccnc1)c1ccc2c(c1)OCO2 | -11.1% |  |
| CCN(c1ncnc2c1cnn2-c1ccc(C)cc1)C1CCCCC1 |  | 20 µM (active) |
| COc1ccc(N2C(=O)CS(=O)(=O)C23C(=O)N(Cc2ccc(C)cc2)c2ccccc23)cc1Cl (stereo not drawn) | 21% |  |
| CC(C)(C)c1csc(NC2=NS(=O)(=O)c3ccccc32)n1 |  | 12.6 µM (active) |
| CCOc1ccc(NC(=O)c2c(NC(=O)Cc3ccccc3)sc3c2CCCCC3)cc1 |  | 10 µM (active) |
| COc1ccc2cc(-c3nc(Cl)c4c5c(sc4n3)CC(C)CC5)c(=O)oc2c1 (stereo not drawn) | 8.48% |  |
| CCc1ccc(-n2nnc(-c3nc(-c4ccccc4)no3)c2C)cc1 | -4.05% |  |
| CCCC(=O)N1c2ccc(-c3csc(N)n3)cc2CC1C (stereo not drawn) |  | 12.6 µM (active) |
| COc1ccc(NC(=O)CN2CCCN(Cc3ccccc3)S2(=O)=O)cc1 | -4.26% |  |
| COc1cccc(CNC(=O)CSc2c3c(nc4cc(Cl)ccc24)CCCC3)c1 | 24.3% |  |
| COc1ccc(CNC(=O)c2ccc3c(c2)nc2n3CCOC2)c(OC)c1 | -4.85% |  |
| COc1ccc(S(=O)(=O)c2c(Nc3ccc(C)cc3)sc(C(=O)c3ccc(C)cc3)c2N)cc1 | -1.53% |  |
| COc1ccc(OCC(=O)Nc2cccc(C(=O)OCc3cc(=O)n4nc(C)sc4n3)c2)cc1 | -9.88% |  |
| COc1ccc(NS(=O)(=O)c2cc3c4c(c2)CC(=O)N4CCC3)cc1Cl | -7.45% |  |
| COC(=O)c1sc2ncccc2c1-n1c(C)ccc1C | -13.8% |  |
| CCOc1ccc(NC(=O)c2c(NCc3cccc(OC)c3OC)sc3c2CCC3)cc1 | 27.5% |  |
| Cn1c(-c2ccco2)nc2cc3ccccc3cc21 |  | 1.26 µM (active) |
| COc1ccc(C(=O)Nc2onc3c2CCCC3)cc1 |  | 10 µM (active) |
| COc1ccccc1CNc1ncnc2ccc(-c3ccc4c(c3)OCO4)cc12 | -3.34% |  |
| NC(=O)c1ccccc1NC(=O)c1ccccc1F | 5.04% |  |
| Cc1c(C(=O)NCc2ccccc2Br)oc2ccc3c(c12)C(=O)CC(C)(C)O3 |  | 15.8 µM (active) |

— PubChem BioAssay AID902 (National Center for Advancing Translational Sciences (NCATS), 2007)
